The results in this text go back to PubChem BioAssay AID1347156 (National Center for Advancing Translational Sciences (NCATS), 2019).

The structures appear in SMILES notation. Results filed as inconclusive are left out. Active and inactive are the calls of the source. Calls follow the shape of the dose curve; as a rule, active = well fitted cell-killing curve with a large enough effect; inconclusive = small, poorly fitted or top-dose-only effect; inactive = flat fitted curve, though single readings scatter.
Potency is read from the fitted curve at half-maximal effect.

A short description of this assay: DAPI mCherry counterscreen qHTS for Zika virus inhibitors. Also: nearly all actives have a fitted effect of over 55% in size. The following applies: Vero cells, DAPI nuclear count cytotoxicity, imaging 48-72 h, infected with Zika reporter virus, MOI 1; series mostly up to 32.6 µM. The source says:
Assay Submitters (PI): Avindra Nath, Ph.D., National Institute of Neurological Disorders and Stroke (NINDS), Bethesda, MD Radhakrishnan Padmanabhan, Ph.D., Georgetown University (GU), Washington D.C. Zika Virus causes congenital defects, including microcephaly and is associated with Guillain-Barre syndrome, eningoencephalitis and myelitis in infected adult. […] Using a target-based approach, we hope to establish a screening paradigm to uncover novel, cell-active NS2B-NS3 protease (Zika Virus) specific inhibitors from NCATS' collection of small molecules using qHTS. […] Four assay panel was created to identify potential Zika Virus inhibitors. Namely, (1) GU unlinked NS2B-NS3 AMC tagged protease qHTS, (2) GU unlinked NS2B-NS3 Rhodamine tagged protease qHTS, (3) NINDS linked NS2B-NS3 AMC tagged protease qHTS, (4) NINDS linked NS2B-NS3 Rhodamine tagged protease qHTS. Active compounds were re-acquired and re-screened to confirm inhibition. Inhibitors were further screened against various confirmatory and counterscreens in dose response format. […] A DAPI (mCherry counterscreen) which determine Vero cell cytotoxicity was used to exclude false positive compounds. […] Early Translation Branch (ETB) National Center for Advancing Translational Sciences (NCATS), Rockville, MD National Institute of Health (NIH), Bethesda, Maryland
384 well ZIKV-mCherry & mCherry DAPI counterscreen: We have developed a new orthogonal imaging assay in 384-well plate format, which uses recombinant virus ZIKV-mCherry in Vero cells. Briefly, 30 microL of Vero cells derived from a green monkey cell line, were dispensed by Multidrop Dispenser into a clear solid bottom black 384 well plate (ultracarrier, Perkin Elmer LifeSciences) at a concentration of 5,000 cells per well. The plate was incubated overnight in a CO2 incubator at 37 degrees C. Compounds were delivered as a 126 nL DMSO solution by Kalypsys pintool transfer. Following compound transfer, 10 microL of ZIKV-mCherry was added at an MOI of 1 and incubated in a CO2 incubator for 48-72 hrs at 37 degrees C. After sufficient incubation of infected cells in test plates, 8 microL of 32% PFA was dispensed into assay plates to fix cells and incubated for 20 min at room temperature. Plates were washed 3 times with PBS using BioTek EL406 microplate washer/dispenser. After washing, 30 microL of PBS with 0.01% TX-100 containing Hoechst dye was dispensed into the each well of the plates for nuclear staining. 384-well plates were imaged on an automated, widefield high content imager (INCell 2200, GE Healthcare) using a 10x/0.45 NA lens and standard DAPI (nuclear stain) and mCherry (cy5) excitation and emission filters. The TIFFs were quantitated using the canned Multi Target Analysis protocol (GE Investigator Workstation software v3.7.2). Briefly, nuclei from the DAPI channel were identified using top hat segmentation and a sensitivity setting of 96 and minimum size area of 35 microm2. A recombinant Zika viral infection was monitored in the Cy5 channel (cells) using a 2 microm collar dilation from the nuclear bitmap. mCherry objects with an average nuclear RFU intensity above 450 (3 stdev above mean negative control wells) were considered "mcherry positive" and data was analyzed by percent infection rate.
(Counterscreens check selectivity or assay interference.)
`CCCCCCOc1cc2c(cc1N(C)c1ncc(C(=O)O)cn1)C(C)(C)CCC2(C)C`: the Potency was 22.4 µM (active). Next, `CCOc1ccc(-c2cc(NC(=O)c3c(F)cccc3F)c(C(=O)O)s2)cc1`: 5.01 µM (active); `O=C(O)c1cc(N(Cc2ccc(C3CCCCC3)cc2)C(=O)c2ccc(Oc3ccccc3)cc2)ccc1O`: 35.5 µM (active). Next, `CO[C@H]1C[C@@H](O[C@@H]2/C(C)=C/C[C@@H]3C[C@@H](C[C@]4(CC[C@H](C)[C@@H](C5CCCCC5)O4)O3)OC(=O)[C@@H]3C=C(C)/C(=N/O)[C@H]4OC/C(=C\C=C\[C@@H]2C)[C@]43O)O[C@@H](C)[C@H]1O`: 11.2 µM (active); `COc1ccc(C(=O)Nc2ccc(C(=O)OCc3cc(=O)n4nc(C(C)C)sc4n3)cc2)cc1`: “inactive”.

With `CC1(COc2ccc(CC3SC(=O)NC3=O)cc2)CCCCC1` (stereo not given), the Potency was 31.6 µM (active). With `Nc1ncnc2c1ncn2[C@@H]1O[C@H](CSCC[C@H](N)C(=O)O)[C@@H](O)[C@H]1O`, the Potency entry is “inactive”.

As to `CCC(C)CCCCC(=O)NC(CCNCS(=O)(=O)O)C(=O)NC(C(=O)NC(CCNCS(=O)(=O)O)C(=O)NC1CCNC(=O)C(C(C)O)NC(=O)C(CCNCS(=O)(=O)O)NC(=O)C(CCNCS(=O)(=O)O)NC(=O)C(CC(C)C)NC(=O)C(CC(C)C)NC(=O)C(CCNCS(=O)(=O)O)NC1=O)C(C)O` (stereo not given), the Potency result is “inactive”. Under `CN(CC(=O)N(Cc1ccc(C2CCCCC2)cc1)c1ccc(C(=O)O)cc1)S(=O)(=O)c1c(F)c(F)c(F)c(F)c1F` stands 5.62 µM (active); under `CCCCCCCOc1cc2c(cc1/C(C)=C/c1ccc(C(=O)O)cc1)C(C)(C)CCS2(=O)=O`, 15.8 µM (active). Under `Cc1cc(N2CCOCC2)cc2[nH]c(-c3c(NC[C@@H](O)c4cccc(Cl)c4)cc[nH]c3=O)nc12` stands 12.6 µM (active); under `Oc1c(Cl)cc(Cl)c(Cl)c1Cc1c(O)c(Cl)cc(Cl)c1Cl`, 31.6 µM (active). For `O=C(O)c1ccc(S(=O)(=O)N(Cc2ccc(OC(F)(F)F)cc2)c2ncc(C(F)(F)F)cc2Cl)cc1`, the Potency was 25.1 µM (active). Under `O=C(O)c1cc(-n2c(/C=C\c3ccc(F)cc3)nc3ccccc3c2=O)ccc1Cl` stands “inactive”; under `CC(C)(C)c1ccc(S(=O)(=O)Nc2ccc(O)c(Sc3nc4ccccc4s3)c2)cc1`, 14.1 µM (active); under `O=C(Nc1ccc(S(=O)(=O)Nc2nccs2)cc1)C(c1ccccc1)c1ccccc1`, “inactive”. As to `CC1CCN(C(c2ccc(F)cc2)c2ccc(C(C)C(=O)O)cc2-c2ccc(C(F)(F)F)cc2)CC1` (stereo not given), the Potency was 8.91 µM (active).

In the case of `Cc1cc(C)cc(C(=O)N(C)[C@H](Cc2ccc(-c3ccccc3)cc2)C(=O)N[C@@H](Cc2c[nH]c3ccccc23)C(=O)O)c1`, the Potency is 8.91 µM (active). Under `CCCCCc1ccc(/C=C/C(=O)Nc2cc(Cl)ccc2C(=O)O)cc1` stands 35.5 µM (active). Under `Fc1cc(C2=Nn3c(COc4ccc(Cl)cc4Cl)nnc3S/C2=C\c2ccc(-c3ccc(Cl)cc3)o2)c(Cl)cc1Cl` stands “inactive”; under `Nc1cc(N)c(N=Nc2ccc(S(=O)(=O)Nc3nccs3)cc2)cc1N=Nc1ccc(S(=O)(=O)Nc2nccs2)cc1`, “inactive”. Under `Cc1cc(CN2CCN(c3c(Br)cnc4nc(-c5ccc(N6CCN(C)CC6)cc5)[nH]c34)CC2)no1` stands 10 µM (active); under `O=C(Nc1ccc(Oc2ccc(Cl)cc2)c(Cl)c1)c1cc(I)cc(I)c1O`, 10 µM (active); under `Cc1ccc([C@@H]2CC=C(C(=O)O)[C@H](c3ccc(C(C)(C)C)cc3)N2S(=O)(=O)c2ccc(C)cc2)cc1`, 31.6 µM (active). For the molecule `O=C(Nc1cccc(C(=O)Nc2ccc(S(=O)(=O)O)c3cc(S(=O)(=O)O)cc(S(=O)(=O)O)c23)c1)Nc1cccc(C(=O)Nc2ccc(S(=O)(=O)O)c3cc(S(=O)(=O)O)cc(S(=O)(=O)O)c23)c1`, the Potency result was “inactive”. Take `O=c1c(O)c(-c2ccc(O)cc2O)oc2cc(O)cc(O)c12`: the Potency entry is “inactive”. Next, `O=C(COc1ccccc1C(=O)OCC(=O)Nc1cccc2ccccc12)Nc1ccc(Br)cc1`: “inactive”. Next, `COc1cc(/C=C(\C#N)C(=O)Nc2nnc(C(F)(F)F)s2)ccc1OCc1ccc(C(F)(F)F)cc1C(F)(F)F`: 7.08 µM (active); `COc1cccc(C(=O)Nc2ccc(C(=O)OCc3cc(=O)n4nc(C5CC5)sc4n3)cc2)c1`: 5.62 µM (active). As for `O=c1cc(-c2ccccc2)oc2cc(O)c(O)c(O)c12`, the Potency result is “inactive”. Regarding `COc1ccc(NS(=O)(=O)c2ccc3c(c2)[C@H]2C=CC[C@H]2[C@@H](c2ccc(C(=O)O)cc2)N3)cc1`, the Potency entry is “inactive”. Take `Cc1c(C2(c3cc(C(C)C)c(O)c(Br)c3C)OS(=O)(=O)c3ccccc32)cc(C(C)C)c(O)c1Br`: the Potency result is “inactive”. Next, `CN(C)[C@@H]1C(=O)C(C(=O)NCN2CCCC2)=C(O)[C@@]2(O)C(=O)C3=C(O)c4c(O)cccc4[C@@](C)(O)C3C[C@@H]12` (stereo not given in full): “inactive”; `CCN(Cc1cccc(S(=O)(=O)O)c1)c1ccc(C(=C2C=CC(=[N+](CC)Cc3cccc(S(=O)(=O)O)c3)C=C2)c2ccc(O)cc2S(=O)(=O)O)cc1`: “inactive”; `O=C(O)c1ccc(CCCc2ccc(OCCc3ccc(F)cc3)cc2)o1`: 31.6 µM (active).

For the molecule `O=C(Nc1ccc(-c2ccc(Cl)c(Cl)c2)cc1)C1=C(O)c2ccccc2S(=O)(=O)N1`, the Potency is 8.91 µM (active). Next, `N#Cc1ccc(N2N=C3c4ccc(C(=O)O)cc4CC[C@@H]3[C@@H]2C2CCCC2)cc1Cl`: 4.47 µM (active); `O=S(=O)(O)c1ccc2c(N=Nc3ccc(S(=O)(=O)O)c4ccccc34)c(O)c(S(=O)(=O)O)cc2c1`: “inactive”; `O=C(Nc1ccc(S(=O)(=O)N2CCOCC2)cc1)c1cc(Cl)ccc1NS(=O)(=O)c1ccc(Cl)s1`: 15.8 µM (active). Next, `O=S(=O)(Nc1ccc(Cl)cc1)c1ccc(NS(=O)(=O)c2ccc3c(c2)OCCO3)cc1`: 31.6 µM (active).
